{"source": "the supplement of paper PMC9942566", "note": "± gives the standard deviation of the averaged measurements."}
{"system": "Serratia marcescens K904 PosmB-luxCDABE reporter (pMQ747)", "test": "PosmB-lux reporter fold induction (RLU/OD600 relative to no-compound control), highest over Biolog concentrations; higher = stronger reporter activation", "details": "ΔrcsB mutant CMS5177; 4 h", "procedure": "(§1)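 Serratia marcescens K904 (wild type) or its isogenic ΔrcsB mutant, carrying the Rcs-dependent PosmB-luxCDABE reporter plasmid pMQ747, was grown in LB at OD600 0.1 in Biolog Phenotype MicroArray plates PM11-20 for 4 h at 30-32°C. Each compound is present at 3-4 proprietary concentrations (not stated); per the Fig. S1 legend the value given is the highest fold over those wells. Three independent trials.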"}
{"smiles": "NO", "note": "[hydroxylamine] (Biolog plate: PM19, well positions: G9-12)", "PosmB-lux reporter fold induction": "1.39 ± 0.47"}
{"smiles": "S=c1nc[nH]c2nc[nH]c12", "note": "[6-Mercapto-purine] (Biolog plate: PM13, well positions: C1-4)", "PosmB-lux reporter fold induction": "1.22 ± 0.54"}
{"smiles": "C[n+]1c2cc(N)ccc2cc2ccc(N)cc21.Nc1ccc2cc3ccc(N)cc3nc2c1", "note": "[Acriflavine] (Biolog plate: PM14, well positions: A2-4)", "PosmB-lux reporter fold induction": "2.05 ± 0.23"}
{"smiles": "CC1(C)S[C@@H]2[C@H](NC(=O)[C@H](NC(=O)N3CCNC3=O)c3ccccc3)C(=O)N2[C@H]1C(=O)O", "note": "[Azlocillin] (Biolog plate: PM13, well positions: B1-4)", "PosmB-lux reporter fold induction": "1.27 ± 0.56"}
{"smiles": "CNC(C)C1CCC(N)C(OC2C(N)CC(N)C(OC3OCC(C)(O)C(NC)C3O)C2O)O1", "note": "(configuration not stated) [Gentamicin] (Biolog plate: PM11, well positions: G5-8)", "PosmB-lux reporter fold induction": "1.47 ± 0.41"}
{"smiles": "CN(C)CCCN1c2ccccc2Sc2ccc(Cl)cc21", "note": "[chlorpromazine] (Biolog plate: PM17, well positions: D9-12)", "PosmB-lux reporter fold induction": "1.63 ± 0.49"}
{"system": "Serratia marcescens K904 PosmB-luxCDABE reporter (pMQ747)", "test": "PosmB-lux reporter fold induction (RLU/OD600 relative to no-compound control), highest over Biolog concentrations; higher = stronger Rcs reporter activation", "details": "wild type K904; 4 h", "procedure": "as §1"}
{"smiles": "CCC(C)CCCC(=O)N[C@@H](CCN)C(=O)N[C@H](C(=O)N[C@@H](CCN)C(=O)N[C@H]1CCNC(=O)[C@H]([C@@H](C)O)NC(=O)[C@H](CCN)NC(=O)[C@H](CCN)NC(=O)[C@H](CC(C)C)NC(=O)[C@@H](CC(C)C)NC(=O)[C@H](CCN)NC1=O)[C@@H](C)O", "note": "(some centres not stated) [Colistin] (Biolog plate: PM11, well positions: C5-8)", "PosmB-lux reporter fold induction": "2.54 ± 0.89"}
{"smiles": "[Cl][Fe]([Cl])[Cl]", "note": "[ferric chloride] (Biolog plate: PM16, well positions: G5-8)", "PosmB-lux reporter fold induction": "0.898 ± 0.3"}
{"smiles": "C1COCCOCCOCCOCCOCCO1", "note": "[18-crown-6 ether] (Biolog plate: PM20, well positions: D9-12)", "PosmB-lux reporter fold induction": "2.22 ± 0.31"}
{"smiles": "Cc1ccccc1C(OCCN(C)C)c1ccccc1", "note": "(configuration not stated) [orphenadrine] (Biolog plate: PM20, well positions: B1-4)", "PosmB-lux reporter fold induction": "2.77 ± 1.3"}
{"smiles": "NC(=O)N/N=C/c1ccc([N+](=O)[O-])o1", "note": "[5-Nitro-2-furaldehyde semicarbazone] (Biolog plate: PM15, well positions: E5-8)", "PosmB-lux reporter fold induction": "1.67 ± 0.76"}
{"smiles": "Oc1c(Cl)cc(Cl)c2cccnc12", "note": "[5,7-Dichloro-8-hydroxyquinoline] (Biolog plate: PM15, well positions: C1-4)", "PosmB-lux reporter fold induction": "2.24 ± 0.92"}
{"smiles": "CCN1CCN(C(=O)N[C@@H](C(=O)N[C@@H]2C(=O)N3[C@@H]2SC(C)(C)[C@@H]3C(=O)O)c2ccccc2)C(=O)C1=O", "note": "[Piperacillin] (Biolog plate: PM14, well positions: F5-8)", "PosmB-lux reporter fold induction": "3.19 ± 1.8"}
{"smiles": "NO", "note": "[hydroxylamine] (Biolog plate: PM19, well positions: G9-12)", "PosmB-lux reporter fold induction": "1.82 ± 0.33"}
{"smiles": "CCn1cc(C(=O)O)c(=O)c2cc(F)c(N3CCNC(C)C3)c(F)c21", "note": "(configuration not stated) [Lomefloxacin] (Biolog plate: PM11, well positions: B9-12)", "PosmB-lux reporter fold induction": "1.5 ± 0.2"}
{"smiles": "Cc1onc(-c2ccccc2)c1C(=O)N[C@@H]1C(=O)N2[C@@H]1SC(C)(C)[C@@H]2C(=O)O", "note": "[Oxacillin] (Biolog plate: PM12, well positions: B1-4)", "PosmB-lux reporter fold induction": "2.16 ± 0.46"}
{"smiles": "CO/N=C(\\C(=O)N[C@@H]1C(=O)N2C(C(=O)O)=C(COC(C)=O)CS[C@H]12)c1csc(N)n1", "note": "[cefotaxime] (Biolog plate: PM16, well positions: A2-4)", "PosmB-lux reporter fold induction": "0.992 ± 0.32"}
{"smiles": "Nc1c2ccccc2nc2ccccc12", "note": "[9-Aminoacridine] (Biolog plate: PM14, well positions: B1-4)", "PosmB-lux reporter fold induction": "1.7 ± 0.1"}
{"smiles": "N=C(NCCCCCCNC(=N)NC(=N)Nc1ccc(Cl)cc1)NC(=N)Nc1ccc(Cl)cc1", "note": "[chlorhexidine] (Biolog plate: PM19, well positions: C1-4)", "PosmB-lux reporter fold induction": "1.21 ± 0.081"}
{"smiles": "CCN(CC)CCOC(=O)c1ccc(N)cc1", "note": "[Procaine] (Biolog plate: PM15, well positions: A2-4)", "PosmB-lux reporter fold induction": "1.21 ± 0.28"}
{"smiles": "CCS(=O)(=O)CCn1c([N+](=O)[O-])cnc1C", "note": "[tinidazole] (Biolog plate: PM18, well positions: F5-8)", "PosmB-lux reporter fold induction": "1.53 ± 0.081"}
{"smiles": "CS(=O)(=O)c1ccc([C@@H](O)[C@@H](CO)NC(=O)C(Cl)Cl)cc1", "note": "[thiamphenicol] (Biolog plate: PM18, well positions: A9-12)", "PosmB-lux reporter fold induction": "0.659 ± 0.017"}
